Laboratory results taken from PubChem BioAssay AID686978 (National Center for Advancing Translational Sciences (NCATS), 2013).
Screen size: about 420,000 compounds; about 64,000 (15%) were called active. Roughly 27% stayed inconclusive and do not appear here. The list is a sample of the results. Unmarked numbers belong to inactive results. Calls come from the whole dose curve; as a rule, active = well fitted inhibition curve with a large enough effect; inconclusive = small, poorly fitted or top-dose-only effect; inactive = flat fitted curve, though single readings scatter.

Test: qHTS for Inhibitors of human tyrosyl-DNA phosphodiesterase 1 (TDP1): qHTS in cells in absence of CPT; note: nearly all actives have a fitted effect of over 55% in size
Details: DT40 Tdp1-/- hTDP1 cells, no CPT, ATP luminescence, 48 h; activity change, negative = growth inhibition: at 46.2 µM (top of the series)
How it was run: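 Camptothecin absent (DMSO only). Human TDP1-complemented DT40 knockout cells, 400 cells/well, 37 °C for minimum 48 hr; ATP measured via CellTiter-Glo, 30 min dark incubation, luminescence.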
% is set by controls: 0 for no effect and ±100 for the full control effect; potency is the fitted concentration of half-maximal effect.

SMILES | activity change, negative = growth inhibition | Potency
COC(=O)c1cc(NC(=O)CN2CCC(C(N)=O)(N3CCCCC3)CC2)cc(C(=O)OC)c1 | -10.4% | –
CC(C)CN1CCNC(=O)C1CC(=O)N(C)CC1CCOCC1 (stereo unspecified) | -16.4% | –
O=C(CSc1ncccn1)N1CCCC1 | -10.3% | –
O=C(O)c1cccc(S(=O)(=O)Nc2ccc(O)cc2Sc2nc3ccccc3s2)c1 | -9.84% | –
Cc1nn(CC(=O)Nc2ccc(N(C)C)cc2)c(C)c1[N+](=O)[O-] | -26.8% | –
O=C(c1ccccn1)c1ncc(C(F)(F)F)cc1Cl | 0.458% | –
CCCCSc1nnc2c(n1)OC=Nc1ccccc1-2 | -11.3% | –
CC(C)(C(=O)N1CCC1(C)C(=O)NS(=O)(=O)c1ccc(Br)cc1)c1ccccc1 (stereo unspecified) | -10.3% | –
COc1ccccc1CNS(=O)(=O)CC12CCC(CC1=O)C2(C)C (stereo unspecified) | 3.54% | –
COc1cccc(/C=C2\C=C(c3ccc(C)cc3)OC2=O)c1OC(C)=O | -5.6% | –
CCCNC(=O)C1CCN(c2nc3ccc(C)cc3[nH]2)CC1 | -6.49% | –
CN(CC(=O)NCCc1ccccc1)S(=O)(=O)c1cnc[nH]1 | 18.4% | –
O=C(CN1CCOCC1)N/N=C/c1ccc(-c2ccc(Br)cc2)o1 | -29.5% | –
COCCOC(=O)C1=C(C)Nc2nc(C)nn2C1c1ccccc1 (stereo unspecified) | -3.63% | –
NC(=O)c1ccc(NC(=O)COC(=O)c2c3c(nc4ccccc24)/C(=C\c2ccc4c(c2)OCO4)CCC3)cc1 | – | 8.2 µM (active)
Cc1nc2cc(NC(=O)CSc3nc4c(C)cccc4cc3C#N)ccc2s1 | -16.2% | –

SMILES | activity change, negative = growth inhibition | Potency
CCOC(=O)N1CCN(C(=O)CSc2ccc(Cl)cc2)CC1 | -4.08% | –
COc1ccc(C(=O)NN2C(=O)C3C(c4ccccc4)C=CC(c4ccccc4)C3C2=O)cc1 (stereo unspecified) | -11.1% | –
O=C(Nc1nnc(-c2ccccc2F)s1)c1ccccc1F | -14.6% | –
Cc1ccc(NC(=O)CN2CCc3ccccc3C2)cc1C | 0.0925% | –
Cc1ccc(/C=N/NC(=O)C(NC(=O)c2ccccc2)c2n[nH]c(=O)c3ccccc23)cc1 (stereo unspecified) | -9.86% | –
O=C(Nc1ccccc1-c1ccccc1)c1cccs1 | – | 23.1 µM (active)
O=C(O)c1cccc(N=NN2CCCCCC2)c1 | -0.0872% | –
CN(C)c1nc(=Nc2cccc(Cl)c2)ss1 | – | 0.206 µM (active)
CC1=NC2(CCCc3c2no[n+]3[O-])N(O)C1(C)C (stereo unspecified) | -12% | –
COc1cc(NS(=O)(=O)c2ccc3c(c2)OCC(C(=O)N2CCCC2)O3)cc(OC)c1 (stereo unspecified) | – | 20.6 µM (active)
NC(=O)CC(NC(=O)Cc1cccc2ccccc12)c1ccc(NCc2cc(F)ccc2F)c([N+](=O)[O-])c1 (stereo unspecified) | – | 29.1 µM (active)
Cc1ccc(C(C(=O)NC2CCCC2)N(Cc2ccco2)C(=O)CCC(=O)Nc2ccccn2)cc1 (stereo unspecified) | – | 16.4 µM (active)
O=C(Nc1ccccc1Cl)NC1(C(=O)N2CCOCC2)CCCCC1 | -7.24% | –
COc1ccccc1CCCNC(=O)C1CCC(=O)N(CCN2CCOCC2)C1 (stereo unspecified) | 19% | –
Cc1nn(-c2ccccc2)c(Cl)c1C(=O)Nc1ccccc1 | -11.2% | –
